Assays:
Type in all cases: functional
Plasmodium falciparum [1] = assay: GSK_TCMDC: Inhibition of Plasmodium falciparum 3D7 in whole red blood cells, using parasite LDH activity as an index of growth. Test compounds present at 2uM
Plasmodium falciparum [2] = assay: GSK_TCMDC: Inhibition of Plasmodium falciparum Dd2 in whole red blood cells, using parasite LDH activity as an index of growth. Test compounds present at 2uM
HepG2 = assay: GSK_TCMDC: Percent inhibition of human HepG2 cell line. Test compounds present at 10uM.

Row | SMILES | Inhibition (Plasmodium falciparum [1]) [%] | Inhibition (Plasmodium falciparum [2]) [%] | Inhibition (HepG2) [%]
1 | Cc1cc(=NN=Cc2ccccc2F)c2cc(F)ccc2[nH]1 | 100 | 97 | 9
2 | CC(=O)OC[C@H]1O[C@@H](C#Cc2ccccc2)[C@H](OC(C)=O)[C@@H](OC(C)=O)[C@@H]1OC(C)=O | 95 | 90 | 5
3 | CCN(CC)C(C)(C)CN(Cc1ccc(-c2ccc(C(F)(F)F)cc2)cc1)C(=O)Cn1c(CCc2cccc(F)c2F)nc(=O)c2ccccc21.O=C(O)C(O)C(O)C(=O)O | 91 | 79 | 53
4 | CCCCCCCCOc1c(OCC)cc(Cc2cnc(N)nc2N)cc1OCC | 80 | 0 | 25
5 | CCOC(=O)CNCC(=O)c1ccc(OCc2ccccc2)cc1.Cl | 95 | 43 | 4
6 | CN(C)[C@@H]1C(O)=C(C(N)=O)C(=O)[C@@]2(O)C(O)=C3C(=O)c4c(O)ccc(C#Cc5ccccn5)c4C[C@H]3C[C@@H]12.Cl | 92 | 75 | 17
7 | COc1ccc(-c2cnc3ccc(NC4CCC(O)CC4)nn23)cn1 (stereo not given) | 98 | 73 | 54
8 | Cl.Nc1ccc2c(N)c3ccccc3nc2c1 | 93 | 74 | 20
9 | N#CC(c1ccc(F)cc1)c1ccc2c(C(F)(F)F)cc(C(F)(F)F)nc2n1 (stereo not given) | 97 | 89 | 9
10 | CN(CCCCNC(=O)/C=C/c1ccccc1)C1CC2(CCN(C(=O)OC(C)(C)C)CC2)c2ccccc21 (stereo not given) | 87 | 51 | 11
11 | O=C(Nc1ccsc1)Nc1cccc(-c2ccc(-c3nc4cc(C(F)(F)F)ccc4[nH]3)cc2)c1 | 99 | 36 | 45
12 | CC(=O)N(C)C1CCN(Cc2cccc(-c3ccc(-c4nc5cc(C(F)(F)F)ccc5[nH]4)cc3)c2)C1.O=C(O)C(F)(F)F (stereo not given) | 100 | 94 | 31
13 | COc1ccc(C=NN=c2cc(C)[nH]c3ccccc23)c(OC)c1 | 100 | 94 | 24
14 | CC(C)(C)C1CCc2nc(N)nc(N)c2C1.Cl (stereo not given) | 94 | 38 | 69
15 | Cc1cc(NC(=O)Nc2ccc3ncccc3c2)c2ccccc2n1 | 93 | 27 | 6
16 | CCNC(=O)Nc1ccc(-c2ccc(-c3nc4cccc(C)c4[nH]3)s2)cc1 | 96 | 13 | 18
17 | CC(C)(C)Nc1cc(C2CC2)nc(-c2ccccn2)n1 | 88 | 75 | 0
18 | CN(C)c1cc(NC(=O)Nc2ccccc2)c2ccccc2n1 | 100 | 98 | 11
19 | Cc1nnsc1C(=O)Nc1cccc(-c2ccc(-c3nc4ccccc4[nH]3)cc2)c1 | 100 | 58 | 48
20 | CN1CCCN(Cc2ccc(-c3cccc(NC(=O)c4ccc(Cl)cc4)c3)cc2)CC1.O=C(O)C(F)(F)F | 98 | 50 | 34
21 | Cc1ccc(NC(=O)Nc2ccc(Br)cc2)cc1OCCN(C)C | 84 | 15 | 13
22 | COc1ccc2ncc(F)c(CCN3CC[C@@H](CNCc4nc5c(cc4C)SCC(=O)N5)C3)c2n1.Cl | 91 | 42 | 14
23 | CC(C)(C)c1ccc(NC(=O)c2cccc(CN3CCCN(CC4CCCCC4)CC3)c2)cc1.O=C(O)C(F)(F)F | 93 | 47 | 97
24 | CN(C)C(=O)CC(=O)NCc1c(Cl)cccc1Cl | 95 | 2 | 2
25 | COc1ccccc1CNC(=O)c1cc(Br)cc(N2CCN(c3ccncc3)CC2)c1.O=C(O)C(F)(F)F | 95 | 76 | 43
26 | CCCNC(=O)C1CCN(C(c2ccccc2)c2ccc(Cl)c(Cl)c2)CC1 (stereo not given) | 90 | 90 | 15
27 | CC(C(=O)N1CCCC1)N1CCN(C(c2ccccc2)c2ccccc2)CC1 (stereo not given) | 82 | 56 | 0
28 | Cc1cc(NC(=O)CCCN2CCN(c3cccc(Cl)c3Cl)CC2)ccc1N1CCN(C(C)C)CC1.Cl | 100 | 53 | 86
29 | CCOc1cccc(C(=O)Nc2nonc2-c2ccc(OC)c(OC)c2)c1 | 92 | 95 | 11
30 | CCCN1CCN(CCNC(=O)c2cccc(Nc3nccc(Nc4ccc(Oc5ccccc5)cc4)n3)c2)CC1 | 99 | 96 | 56
